Reference: PubChem BioAssay (NCATS)
Inconclusive results are not listed. Calls of active or inactive are those of the source. Calls follow the shape of the dose curve; as a rule, active = well fitted curve in the direction sought with a large enough effect; inconclusive = small, poorly fitted or top-dose-only effect, or another doubt; inactive = no such curve, though single readings can be large; an effect the other way counts as inactive or inconclusive.

Experiments:
[1] = qHTS to identify inhibitors of the type 1 interferon - major histocompatibility complex class I in skeletal muscle: primary screen against the NCATS Pharmaceutical Collection (AID 1347407);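 also: luminescence of HiBiT knocked into endogenous HLA-B as interferon-induced MHC class I level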
Method in brief: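 Immortalized human myoblasts (C25cl48) with HiBiT knocked into endogenous HLA-B*08:01 were stimulated with 4.0 ng/ml IFN-beta and treated with compounds ([…] top 46 uM) for 24 hrs at 37 C. HiBiT lytic luminescence read.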

[2] = target: Protein phosphatase 1D (Homo sapiens) (UniProt O15297); test: RapidFire Mass Spectrometry qHTS Assay for Modulators of WT P53-Induced Phosphatase 1 (WIP1) (AID 1347424);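 also: amount of dephosphorylated VEPPL-S-QETFS peptide product formed by WIP1; series mostly up to about 63 µM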
Method in brief: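 RapidFire mass spectrometry measured dephosphorylated peptide after 5 min room-temperature reaction of 2 uM VEPPL-pS-QETFS with 10 nM WIP1 (50 mM Tris-HCl pH 7.5, 30 mM MgCl2, 0.1 mM EGTA, BSA), following 1 hr compound preincubation; 1 uM isotope-labelled product standard.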

[3] = target: Protein phosphatase 1D (Homo sapiens) (UniProt O15297); test: Rhodamine-PBP qHTS Assay for Modulators of WT P53-Induced Phosphatase 1 (WIP1) (AID 1347425)
Method in brief: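 The read-out is the change in Rhodamine-PBP fluorescence (f1 - f0, ex 525/em 598 nm) as Pi is released, read each minute for 11 min. Final reaction: 5 nM WIP1, 10 uM phosphopeptide VEPPL-pS-QETFS, 10 uM Rh-PBP, 50 mM Tris-HCl pH 7.5, 30 mM MgCl2. Compound was preincubated with enzyme for 1 hour at room temperature.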

[4] = Primary qHTS for inhibitors of La Crosse Virus (LACV) - induced cell death in SH-SY5Y cells (AID 1508616);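 also: top concentration of the series differs between compounds; higher means more rescue of cells from virus-induced death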
Method in brief: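 Screening measures cell viability in LACV-infected SH-SY5Y cultures. Compound was added before virus (0.01 MOI), and ATP was detected by luminescence 6 days later.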

[5] = target: Calcium and integrin-binding protein 1 (Homo sapiens) (UniProt Q99828); test: Primary qHTS for Identification of Calcium Integrin Binding Protein 1 (CIB1) Competitor (AID 1508620);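 also: GST tagged CIB1 binding a fluorescein labelled alphaIIb integrin peptide tracer; top concentration of the series differs between compounds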
Method in brief: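 CIB1-GST (1 uM final) and compound incubated 15 min at room temperature before adding FITC-alphaIIb peptide tracer (100 nM final). Competition for binding read by fluorescence polarization (ex 480, em 540) after another 15 min at room temperature.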

Measured: Potency

Calcium and integrin-binding protein 1 (Homo sapiens), sequence (Q99828 whole entry, looked up): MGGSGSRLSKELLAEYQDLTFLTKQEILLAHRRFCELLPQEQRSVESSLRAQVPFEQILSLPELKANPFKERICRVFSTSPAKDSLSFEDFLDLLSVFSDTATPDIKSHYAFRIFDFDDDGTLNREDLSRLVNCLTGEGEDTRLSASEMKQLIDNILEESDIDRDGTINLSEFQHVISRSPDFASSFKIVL
Protein phosphatase 1D (Homo sapiens), sequence (O15297 whole entry, looked up): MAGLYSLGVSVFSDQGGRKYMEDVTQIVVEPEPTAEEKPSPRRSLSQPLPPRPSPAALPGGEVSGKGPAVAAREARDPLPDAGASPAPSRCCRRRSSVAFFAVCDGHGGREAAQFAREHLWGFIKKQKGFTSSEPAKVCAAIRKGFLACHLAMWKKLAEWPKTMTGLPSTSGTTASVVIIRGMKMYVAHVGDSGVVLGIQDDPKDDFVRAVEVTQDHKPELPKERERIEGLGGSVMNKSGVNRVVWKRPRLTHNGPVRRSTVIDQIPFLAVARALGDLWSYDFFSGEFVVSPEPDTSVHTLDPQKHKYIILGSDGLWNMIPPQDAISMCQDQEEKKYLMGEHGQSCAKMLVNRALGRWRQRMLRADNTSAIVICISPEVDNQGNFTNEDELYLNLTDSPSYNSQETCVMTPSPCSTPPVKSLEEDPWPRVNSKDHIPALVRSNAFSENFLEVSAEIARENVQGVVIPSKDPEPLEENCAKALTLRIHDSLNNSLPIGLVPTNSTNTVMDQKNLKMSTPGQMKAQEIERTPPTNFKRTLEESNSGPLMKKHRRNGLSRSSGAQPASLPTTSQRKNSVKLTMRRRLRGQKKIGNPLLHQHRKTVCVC

COc1cc(C(=O)NC2CCCNC2)cc(OC)c1OC (stereo not given)
inactive: all assays above

CN(C)CCN(Cc1ccsc1)c1ccccn1
inactive: all assays above

Cc1cc(C(C)(C)C)c(O)c(C(C)(C)C)c1
inactive: all assays above

Nc1c(I)cc(I)c(C(=O)N(CCC(=O)O)c2ccccc2)c1I
inactive: all assays above

C[N+]1(C)CCC(OC(=O)C(O)(c2ccccc2)C2CCCC2)C1 (stereo not given)
inactive: all assays above

COc1cc(S(N)(=O)=O)cc(C(=O)O)c1OC
inactive: all assays above

NS(=O)(=O)c1ccc(N2CCCCS2(=O)=O)cc1
inactive: all assays above

c1ccc2c(c1)CCc1ccccc1N2
inactive: all assays above

CC1(C)S[C@@H]2[C@H](NC(=O)C(c3ccccc3)S(=O)(=O)O)C(=O)N2[C@H]1C(=O)O (stereo not given in full)
inactive: all assays above

COc1ccc2c(c1)c(CC(=O)OC/C=C(\C)CC/C=C(\C)CCC=C(C)C)c(C)n2C(=O)c1ccc(Cl)cc1
inactive: all assays above

CCOC(=O)Oc1ccc(CCNC(=O)[C@H](CCSC)NC(C)=O)cc1OC(=O)OCC
inactive: all assays above

C[C@H]1NCc2cc(-c3ccc4c(=O)c(C(=O)O)cn(C5CC5)c4c3OC(F)F)ccc21
inactive: all assays above

COc1cc2c(cc1OC)C(=O)CC2
inactive: all assays above

c1ccc2occc2c1
inactive: all assays above

Cn1c(=O)c2c(ncn2CC(=O)O)n(C)c1=O
inactive: all assays above

C/C(=C(/OCCOc1ccc(Cl)cc1)c1ccc(Cl)cc1Cl)n1ccnc1
inactive: all assays above

CC(C)C(=O)OCc1cccc(OC(=O)[C@@H]2N3C(=O)[C@@H](NC(=O)Cc4ccccc4)[C@H]3SC2(C)C)c1
inactive: all assays above

Oc1ccccc1-c1nnco1
inactive: all assays above

CCOC(=O)C(=O)CCc1ccccc1
inactive: all assays above

CN(C)CCOC1=Cc2ccccc2Sc2ccc(Cl)cc21
inactive: all assays above

CCCCCC1Nc2cc(C(F)(F)F)c(S(N)(=O)=O)cc2S(=O)(=O)N1 (stereo not given)
inactive: all assays above

O=C(O)C1CCC1
inactive: all assays above

CC(=O)/C=C/C=C1/C2CCC(C2)C1(C)C (stereo not given)
inactive: all assays above

CO[C@@H]1[C@@H](O[C@@H]2O[C@H](C)[C@@H](O[C@H]3C[C@@](C)(O)[C@@H](O)[C@H](C)O3)[C@H](N(C)C)[C@H]2O)[C@@H](CC=O)C[C@@H](C)[C@@H](O[C@@H]2CC[C@H](N(C)C)[C@@H](C)O2)/C=C/C=C/C[C@@H](C)OC(=O)C[C@H]1OC(C)=O
inactive: all assays above

CC[C@@H]([C@H](C)O)n1ncn(-c2ccc(N3CCN(c4ccc(OC[C@@H]5CO[C@@](Cn6cncn6)(c6ccc(F)cc6F)C5)cc4)CC3)cc2)c1=O
inactive: all assays above

CC(=O)OC[C@H]1O[C@@H](OC(C)=O)[C@H](OC(C)=O)[C@@H]1OC(C)=O
inactive: all assays above

CSCC[C@H](NC(=O)[C@H](Cc1c[nH]c2ccccc12)NC(=O)CCNC(=O)OC(C)(C)C)C(=O)N[C@@H](CC(=O)O)C(=O)N[C@@H](Cc1ccccc1)C(N)=O
inactive: all assays above

CCn1ccc(NS(=O)(=O)c2ccc(N)cc2)nc1=O
inactive: all assays above

O=C(OCC1(COC(=O)c2cccnc2)CCCC(COC(=O)c2cccnc2)(COC(=O)c2cccnc2)C1O)c1cccnc1
inactive: all assays above

Cc1ccc2ccc(Cl)cc2n1
inactive: all assays above

CC(=O)N(CC(O)CO)c1c(I)c(C(=O)NCCO)c(I)c(C(=O)NCC(O)CO)c1I (stereo not given)
inactive: all assays above

Nc1c[n+](N2CCOCC2)no1
inactive: all assays above

CCCCC(CC)CNC(=O)CC(C)OC(=O)CCC(=O)O (stereo not given)
inactive: all assays above
